# Compound activity as filed in PubChem.
# Compounds with a hit are over-represented: about 4% of the library has one in this group of screens.
# LMP1 NFkB inh: reduces LMP1-driven NF-kappaB luciferase signal; LMP1-induced NF-kappaB luciferase reporter cells, luminescence; hit rate 0.69% among 350,000; inhibition, % at 12.5 µM; AID 504558; in the data active = inhibition above about 41%; inconclusive = no clear call, values can overlap the other calls;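 also: 0% = neutral control wells and 100% = reference inhibitor control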
# MITF TRPM1 inh: reduces MITF-dependent TRPM1 promoter luciferase signal; SK-MEL-5 TRPM1 promoter luciferase, 24 h; inhibition, % at 12.5 µM; hit rate 0.83% among 330,000; AID 488899;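 active = mean inhibition across replicates of 60% or more, whatever share of single replicates reaches that level; inconclusive = some that reach 60%, reason not given; inactive = mean inhibition across replicates below 60%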
# Peg3 prom inh: inhibitors of Peg3 promoter; inhibition, % at 20 µM; HeLa PEG-Prom luciferase reporter, luminescence, overnight; AID 588405; hit rate 1.7% among 360,000;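 active = inhibition of at least 50% at 20 µM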
# HIF-2a inh: blocks HIF-2a reporter activity | hit rate 0.72% among 360,000 | AID 624352 | inhibition, % at 18.8 µM | 786-0 RCC cells HIF-2a reporter, luciferase luminescence, overnight;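 active = inhibition of the luminescence signal of 40% or more relative to plate controls, in a single-dose primary screen at 18.75 µM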
# TWEAK Fn14 block: TWEAK-Fn14 signaling inhibition; hit rate 2% among 360,000; AID 1159606; TWEAK-stimulated Fn14 reporter cells, luciferase luminescence, 8 h; inhibition, % at 10 µM; in the data active = inhibition above about 50%
# TROY NFkB inh: TROY signaling inhibition | inhibition, % at 10 µM | Q293 LMP1-TROYcd NF-kB luciferase reporter, 4 h | hit rate 0.98% among 360,000 | AID 1347056;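 active = compounds whose plate-normalised and pattern-corrected inhibition of the luciferase reporter signal at the single screening dose is 50% or more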
# Mdm2 MdmX conf: Mdm2/MdmX (human) interaction inhibition, confirmed. inhibition, % at 8 µM. shares compounds with HIF-2a inh. AID 504601. SaOS-2 split-luciferase Mdm2/MdmX complementation, luminescence. hit rate 99% among 740;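 active = mean inhibition of the luminescence signal across two replicates at or above 26 percent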
# Target sequence (O15151 whole entry, looked up): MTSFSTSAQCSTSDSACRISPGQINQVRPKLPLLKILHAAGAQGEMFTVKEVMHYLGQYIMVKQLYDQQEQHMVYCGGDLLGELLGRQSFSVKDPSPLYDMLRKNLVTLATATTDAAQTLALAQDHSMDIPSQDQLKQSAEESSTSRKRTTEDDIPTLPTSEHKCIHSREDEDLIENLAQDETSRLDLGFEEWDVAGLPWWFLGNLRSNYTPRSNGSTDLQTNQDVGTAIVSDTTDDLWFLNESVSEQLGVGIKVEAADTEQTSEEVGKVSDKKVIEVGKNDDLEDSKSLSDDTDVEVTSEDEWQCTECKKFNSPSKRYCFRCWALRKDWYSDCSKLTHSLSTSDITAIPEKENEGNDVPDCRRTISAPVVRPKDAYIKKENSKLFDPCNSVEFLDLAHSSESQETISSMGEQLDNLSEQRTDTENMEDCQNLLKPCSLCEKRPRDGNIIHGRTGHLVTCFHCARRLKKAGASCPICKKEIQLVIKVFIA
# Target sequence (Q00987 whole entry, looked up): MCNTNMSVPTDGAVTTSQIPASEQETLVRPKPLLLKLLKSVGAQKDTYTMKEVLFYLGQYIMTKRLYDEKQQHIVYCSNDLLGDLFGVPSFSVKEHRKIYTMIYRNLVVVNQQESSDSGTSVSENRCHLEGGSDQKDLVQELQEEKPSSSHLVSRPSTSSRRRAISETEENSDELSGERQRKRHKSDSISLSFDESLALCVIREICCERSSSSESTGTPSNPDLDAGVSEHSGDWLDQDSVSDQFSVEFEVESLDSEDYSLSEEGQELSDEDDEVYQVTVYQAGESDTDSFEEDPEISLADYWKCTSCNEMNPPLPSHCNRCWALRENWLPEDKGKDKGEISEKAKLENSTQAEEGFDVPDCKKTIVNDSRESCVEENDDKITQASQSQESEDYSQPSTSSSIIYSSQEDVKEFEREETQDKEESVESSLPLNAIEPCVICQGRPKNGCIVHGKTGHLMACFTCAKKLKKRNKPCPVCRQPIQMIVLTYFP
# HIF-2a inh conf: HIF-2a inhibition, single concentration confirmation; shares compounds with HIF-2a inh; 786-0 RCC cells, HIF-2a luciferase reporter luminescence, overnight; inhibition, % at 18.8 µM; hit rate 56% among 1,800;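 active = mean inhibition across four replicates of at least 40 percent at the single tested concentration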
# HIF-1a counter: inhibits HIF-1a reporter, a counter-screen for HIF-2a inhibitors | inhibition, % at 18.8 µM | hit rate 72% among 1,800 | MiaPaCa-2 HIF-1a luciferase reporter, desferoxamine, overnight | shares compounds with HIF-2a inh;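 active = mean inhibition of the reporter signal across four replicates at the single tested dose of 50% or more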
# Starred values were filed as active, the others as inactive; ? = inconclusive; · = no result shown.
SMILES,LMP1 NFkB inh,MITF TRPM1 inh,Peg3 prom inh,HIF-2a inh,TWEAK Fn14 block,TROY NFkB inh,HIF-2a inh conf,HIF-1a counter,others
CCOc1ccc(CCNC(=O)COC(=O)C2CC2)cc1OCC,-1,1,-2,6,16,-7,·,·,
COc1ccc(/C=C2\SC(=O)N(CC(=O)NC3CCS(=O)(=O)C3)C2=O)cc1 (stereo not drawn),-5,-9,-17,-19,-3,-27,·,·,
Cc1ccc(C(=O)N2CC(=O)NC(=O)C2)cc1,-8,-4,8,22,8,-12,·,·,
CCCc1nc([N+](=O)[O-])c(S(=O)(=O)c2ccccc2)n1CC(C)C,11,54,48,45*,83*,26,27,-43,
O=C(CSc1nnc(-c2ccc(Br)cc2)o1)Nc1cccc(C(=O)O)c1,75*,88*,24,63*,-29,-69,63*,-98,
CCN(CC)C(=O)C(=O)c1cn(CCOc2ccccc2)c2ccccc12,15,20,13,0,4,-1,·,·,
CCN1CCN(CCCNC(=O)c2ccc(/C=C3/Sc4ccccc4N(Cc4ccccc4F)C3=O)cc2)CC1,0,42,59*,91*,7,60*,-21,102*,
Nc1ccc(-c2ncc(-c3ccccc3)o2)cc1,28,58,-75,78*,68*,34,92*,62*,
COc1cc(OC)cc(-c2cc3nc(C)c(CCC(=O)Nc4nc(C)cs4)c(C)n3n2)c1,6,·,25,43*,17,25,55*,45,
CC(CCl)n1c(=O)c2ccccc2n1C(=O)c1ccccc1 (stereo not drawn),·,·,·,26,-16,-14,·,·,
COc1cc(/C=C2\CC(C(C)(C)C)C/C(=C\c3cc(OC)c(OC)c(OC)c3)C2=O)cc(OC)c1OC (stereo not drawn),?,84*,104*,94*,64*,12,·,·,Mdm2 MdmX conf=102*
O=C(CN1CCN(c2ccc(F)cc2)CC1)Nc1ccccc1[N+](=O)[O-],-1,-5,0,20,-3,12,·,·,
O=S1(=O)C=C(Sc2nc3cc(Cl)ccc3o2)c2ccccc21,-9,68*,102*,-4,64*,28,·,·,Mdm2 MdmX conf=103*
C#CCN(C[C@@H]1[C@@H](OC(=O)NCc2ccco2)[C@@H](OC(=O)NCc2ccco2)CN(C(=O)OC(C)C)N1C(=O)OC(C)C)S(=O)(=O)c1ccc(C)cc1,-19,·,-9,44*,13,16,37,89*,
COc1cc(OC)nc(-n2ncc(Br)c(Br)c2=O)n1,65*,93*,104*,92*,103*,63*,100*,106*,
Cc1cccc(C)c1NC(=O)CN(C)C(=O)c1cccc(S(=O)(=O)N2CCN(c3ccccc3)CC2)c1,3,12,-13,10,-8,23,·,·,
CCC(C)(C)c1ccc(OCCCC[n+]2ccc(C)cc2)c(C(C)(C)CC)c1,·,·,·,·,·,·,·,·,Mdm2 MdmX conf=102*
CCCn1c(C)nnc1SCC(=O)NC1CCCCC1,3,-7,6,19,-6,5,·,·,
O=C(C#Cc1ccccc1)c1ccco1,24,99*,105*,40*,94*,58*,90*,103*,Mdm2 MdmX conf=103*
Cn1c(O)c(N=NC(=O)c2cc(-c3cccs3)nc3ccccc23)c2ccccc21,10,1,-13,-14,-10,-37,·,·,
NS(=O)(=O)c1ccc(CCN2C(=O)/C(=C\c3ccc(Cl)cc3)SC2=S)cc1,24,-7,83*,42*,-46,-2,·,·,Mdm2 MdmX conf=103*
C=C1C(=O)O[C@@H]2C[C@@H](C)[C@@H]3C=CC(=O)[C@@]3(C)[C@@H](OC(C)=O)[C@H]12,·,·,·,·,·,·,·,·,Mdm2 MdmX conf=102*
COc1cc(NC(=O)C2=C(N3CCOCC3)/C(=C\c3ccc(Br)cc3)CC2)cc(OC)c1OC,7,3,13,12,14,11,·,·,
CC(C)N1C(=O)CCC1C(=O)N1CCN(c2ccc(F)cc2)CC1 (stereo not drawn),1,-1,6,10,-9,17,·,·,
CC(C)c1nnc(NC(=O)c2nc(S(=O)(=O)Cc3ccccc3)ncc2Cl)s1,11,83*,105*,92*,94*,32,·,·,Mdm2 MdmX conf=102*
SMILES,LMP1 NFkB inh,MITF TRPM1 inh,Peg3 prom inh,HIF-2a inh,TWEAK Fn14 block,TROY NFkB inh,HIF-2a inh conf,HIF-1a counter,others
COc1ccc(N2CCN(CCCn3c(=S)[nH]c4ccccc4c3=O)CC2)cc1,17,-1,8,-9,-50,-7,·,·,
C=CCc1ccccc1OCC(=O)NNC(=S)NCc1ccccc1,-12,-5,22,3,19,21,·,·,
O=C(NCCN1CCCC1)c1ccccc1Cl,-2,-2,9,12,5,4,·,·,
O=C(Nc1ccccc1)C1=C(c2ccccc2)S(=O)(=O)CCS1(=O)=O,72*,81*,109*,72*,88*,87*,45*,86*,
O=C(CSc1nnc(-c2ccccc2)o1)Nc1ccccc1F,53*,·,39,49*,57*,-4,66*,61*,
NC(=O)c1ccc(Cl)c2ccccc12,6,1,-17,58*,8,-42,4,28,
CCc1ccc(-c2nc(CSCC(=O)NCCCN3CCCC3=O)c(C)o2)cc1,3,7,14,45*,84*,21,-5,16,
COc1cc2ccccc2cc1C(=O)O,-4,-11,6,7,-12,-16,·,·,
COc1ccc(Br)cc1C(=O)Nc1ccc(C(=O)NCC(C)C)cc1,4,-8,8,-14,-37,-1,·,·,
CC(C)(C)NCC(=Cc1ccccc1)C(=O)c1ccccc1,87*,98*,101*,80*,99*,21,99*,107*,
CCCNC(=O)c1nnsc1S(=O)c1ccc(Cl)cc1 (stereo not drawn),2,67*,104*,44*,72*,59*,25,99*,
CCN(c1ccccc1)S(=O)(=O)c1ccc(Cl)c(NC(=O)CN(C)Cc2cccc(F)c2)c1,9,13,21,17,23,11,·,·,
O=C(NCCc1nc2ccc(Cl)cc2[nH]1)C1CCC(=O)N(Cc2cccc(F)c2)C1 (stereo not drawn),-2,10,24,7,1,-19,·,·,
Cc1cc(C)c(C#N)c(Sc2nc(C)c([N+](=O)[O-])c(C)c2C#N)n1,·,·,98*,90*,82*,49,26,40,
